Assay outcomes from PubChem BioAssay.
Sampled rows, rich in hits. Any-hit rate of the full collection: about 4.1%.
ssDAF-12 act: activates DAF-12 receptor from parasite S. stercoralis. HEK293 ssDAF-12/GRIP1 lit1-tk-luc reporter, luminescence; % of 3 µM dafachronic acid response. activation, % at 6.8 µM. 370,000 compounds, 1% hits;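 active = activation above the mean over all tested compounds plus 3 SD, cut at about 0.9% in these data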;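 note: 0% = DMSO-only wells and 100% = 3 µM delta7-dafachronic acid wells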
hgDAF12 agonist: activates the H. glycines DAF-12 receptor ligand-binding domain; HEK293 GAL4-hgDAF12 UAS-luciferase reporter, agonist luminescence; normalized to butyrate control; activation, % at 6.8 µM; 370,000 compounds, 1.8% hits;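 active = activation above a cutoff set at the mean of all screened compounds plus 3 SD, cut at about 10% in these data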;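 note: 0% = DMSO wells and 100% = sodium butyrate wells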
DAX1 inh-1: NR0B1 (DAX1) inhibition; HEK293 Gal4-DAX1 luciferase reporter, luminescence; inhibition, % at 6.75 µM; 340,000 compounds, 0.99% hits;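 active = inhibition above the mean over all tested compounds plus 3 SD, cut at about 4.2% in these data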;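 note: 0% = DAX1-transfected cells with DMSO and 100% = empty-vector control cells with DMSO; inhibition shows as a rise in luminescence from relieved DAX1 repression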
DAX1 inh-2: inhibitors of DAX1 repression of SF-1 activated StAR promoter. AID 652010. 370,000 compounds, 1.1% hits. HEK293T StAR-luciferase reporter, SF-1/DAX-1 repression relief. inhibition, % at 6.8 µM;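 active = inhibition above the mean over all tested compounds plus 3 SD, cut at about 3.6% in these data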;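 note: 0% = DAX-1 cells with DMSO and 100% = cells lacking DAX-1 with DMSO; higher inhibition means more luminescence from relief of DAX-1 repression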
hcDAF-12 act: H. contortus DAF-12 activation, primary screen; HEK293 hcDAF-12 lit1-tk-luc reporter, luminescence; 0% DMSO, 100% Δ7-dafachronic acid; activation, % at 6.8 µM; 370,000 compounds, 1.4% hits;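 active = activation above the mean of all tested compounds plus 3 SD, cut at about 5.5% in these data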;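 note: 100% = response to 3 µM Δ7-dafachronic acid high control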
LXRb hcDAF ctr: activates human LXR-beta, counter-screen for hcDAF-12 agonists | shares compounds with hcDAF-12 act | HEK293 Gal4-LXR tk-luc reporter, luminescence, 24 h; normalized: DMSO 0%, positive control 100% | activation, % at 6.8 µM | 3,400 tested, under 10 active | AID 743027;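 active = mean percent activation of the reporter above a cutoff set as the average over tested compounds plus their standard deviation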
Target sequence (P55055 whole entry, looked up, the tested form may be a part): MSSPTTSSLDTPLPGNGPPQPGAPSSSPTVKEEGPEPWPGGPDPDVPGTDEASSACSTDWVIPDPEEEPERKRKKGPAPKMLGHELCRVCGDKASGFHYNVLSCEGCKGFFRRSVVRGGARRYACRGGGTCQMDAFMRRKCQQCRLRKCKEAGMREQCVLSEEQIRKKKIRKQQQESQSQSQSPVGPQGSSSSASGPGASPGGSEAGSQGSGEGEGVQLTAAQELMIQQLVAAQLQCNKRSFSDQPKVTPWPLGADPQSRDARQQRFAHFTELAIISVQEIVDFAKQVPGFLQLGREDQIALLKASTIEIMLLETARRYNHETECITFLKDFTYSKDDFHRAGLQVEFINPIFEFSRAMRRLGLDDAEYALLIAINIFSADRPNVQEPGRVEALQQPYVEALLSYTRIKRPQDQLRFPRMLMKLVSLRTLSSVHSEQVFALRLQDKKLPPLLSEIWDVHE
hcDAF12 conf: hcDAF-12 agonism, confirmation assay | shares compounds with hcDAF-12 act | HEK293 hcDAF-12 lit1-tk-luc reporter, luminescence; % of Δ7-dafachronic acid response | activation, % at 6.8 µM | 3,400 compounds, 61% hits;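 active = mean activation across triplicate tests above the threshold derived from the earlier primary screen, cut at about 5.5% in these data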;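 note: 0% = DMSO only wells and 100% = 3 µM Δ7-dafachronic acid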
Active calls of the source: *.

Screening COc1ccc(/C(N)=N/OC(=O)c2ccc(Br)o2)cc1 returned ssDAF-12 act 0, hgDAF12 agonist 5, DAX1 inh-1 2, DAX1 inh-2 0, hcDAF-12 act 8.4*, LXRb hcDAF ctr 0 and hcDAF12 conf 4.
For CCc1ccc(C2C3=C(CCCC3=O)OC3=C2C(=O)CCC3)cc1 the results were ssDAF-12 act -1, hgDAF12 agonist 1, DAX1 inh-1 -1, DAX1 inh-2 0 and hcDAF-12 act -1.
Screening CCOc1cc2c3c(c1)C1(Nc4ccccc4S1)C(=O)N3C(C)(C)CC2C (centres undefined) returned ssDAF-12 act 0, hgDAF12 agonist 0, DAX1 inh-1 0, DAX1 inh-2 0 and hcDAF-12 act 3.
Screening Cc1ccc2[nH]c(=O)c(CN(Cc3ccccc3)Cc3nnnn3C3CCCC3)cc2c1 returned ssDAF-12 act 2.5*, hgDAF12 agonist 10, DAX1 inh-1 0, DAX1 inh-2 4, hcDAF-12 act 14*, LXRb hcDAF ctr 0 and hcDAF12 conf 1.
Screening Cc1ccc(S(=O)(=O)CCC(=O)N2CCc3ccccc32)cc1 returned ssDAF-12 act 1, hgDAF12 agonist 2, DAX1 inh-1 0, DAX1 inh-2 1, hcDAF-12 act 6.8*, LXRb hcDAF ctr 0 and hcDAF12 conf 4.
CN(C)c1ccc(P(=O)(Nc2ccc([N+](=O)[O-])cc2)N2CCOCC2)c(NC(=O)c2cccs2)c1 (centres undefined) was read as ssDAF-12 act 0, hgDAF12 agonist 3, DAX1 inh-1 1, DAX1 inh-2 0, hcDAF-12 act 8.0*, LXRb hcDAF ctr 0 and hcDAF12 conf 5.
`O=C(Nc1ccc2c(c1)OCO2)c1noc2c1CCCCC2` gave ssDAF-12 act 0, hgDAF12 agonist 12*, DAX1 inh-1 0, DAX1 inh-2 4.4*, hcDAF-12 act 9.0*, LXRb hcDAF ctr 1 and hcDAF12 conf 6.1*.
`Cc1ccccc1C(=O)Nc1ccc2c(c1)OCO2` gave ssDAF-12 act 0, hgDAF12 agonist 13*, DAX1 inh-1 -1, DAX1 inh-2 3, hcDAF-12 act 6.8*, LXRb hcDAF ctr 2 and hcDAF12 conf 5.
For CN(C)CCCNc1c2c(nc3ccccc13)CCC2 the results were ssDAF-12 act -1, hgDAF12 agonist 2, DAX1 inh-1 0, DAX1 inh-2 1, hcDAF-12 act 7.0*, LXRb hcDAF ctr 0 and hcDAF12 conf 5.
Screening Cc1ccccc1NC(=O)c1cccc(C(=O)Nc2ccccc2C)n1 returned ssDAF-12 act -2, hgDAF12 agonist 0, DAX1 inh-1 0, DAX1 inh-2 -1 and hcDAF-12 act -3.
`CN(Cc1ccco1)S(=O)(=O)c1ccc2c(c1)CCN2C(=O)CC(C)(C)C` gave ssDAF-12 act -1, hgDAF12 agonist 4, DAX1 inh-2 -1 and hcDAF-12 act -3.
FC(F)(F)c1cc(-c2cccs2)nc2nc(N3CCOCC3)sc12 was read as ssDAF-12 act -2, hgDAF12 agonist 0, DAX1 inh-1 0, DAX1 inh-2 -1 and hcDAF-12 act -2.
Screening Cc1cc(NC(=O)C(C)SCC(=O)O)no1 (centres undefined) returned ssDAF-12 act -1, hgDAF12 agonist 1, DAX1 inh-1 0, DAX1 inh-2 1 and hcDAF-12 act -1.
Screening Cc1ccc(C(=O)N2CCC(C(=O)Nc3cccc([N+](=O)[O-])c3)CC2)cc1 returned ssDAF-12 act -1, hgDAF12 agonist 3, DAX1 inh-1 1, DAX1 inh-2 0 and hcDAF-12 act 0.
`O=C(Nc1nccc(-c2cccs2)n1)c1cccs1` gave ssDAF-12 act 0, hgDAF12 agonist 7, DAX1 inh-1 3, DAX1 inh-2 0, hcDAF-12 act 7.1*, LXRb hcDAF ctr 0 and hcDAF12 conf 6.8*.
CCOc1cc2c3c(c1)C1(C(=O)N3C(C)(C)CC2C)C(C#N)=C(N)N2C(=C1C#N)Nc1ccccc12 (centres undefined) was read as ssDAF-12 act -1, hgDAF12 agonist 1, DAX1 inh-1 -1, DAX1 inh-2 0, hcDAF-12 act 7.2*, LXRb hcDAF ctr 0 and hcDAF12 conf -1.
CC(C)C[C@H]1COc2ccc(Cl)cc2S(=O)(=O)N1Cc1cn(Cc2ccc(C(F)(F)F)cc2)nn1 was read as ssDAF-12 act -1, hgDAF12 agonist -1, DAX1 inh-2 0 and hcDAF-12 act 0.
`O=C(NC1=NCCS1)c1cc(Cl)ccc1Cl` gave ssDAF-12 act -1, hgDAF12 agonist -1, DAX1 inh-1 -1, DAX1 inh-2 0 and hcDAF-12 act 0.
Screening O=C(Nc1cc2c(ccc3ccccc32)oc1=O)C1CCCCC1 returned ssDAF-12 act 0, hgDAF12 agonist -1, DAX1 inh-1 0, DAX1 inh-2 0, hcDAF-12 act 7.3*, LXRb hcDAF ctr 0 and hcDAF12 conf 1.
`O=C(COC(=O)CC1CCCC1)Nc1cc2c(cc1Cl)C(=O)c1ccccc1C2=O` gave ssDAF-12 act 0, hgDAF12 agonist 7, DAX1 inh-1 2, DAX1 inh-2 3, hcDAF-12 act 9.1*, LXRb hcDAF ctr 1 and hcDAF12 conf 6.1*.
For O=S1(=O)c2c(cccc2N2CCSCC2)Oc2ccccc2CN1Cc1cn(Cc2cccc(C(F)(F)F)c2)nn1 the results were ssDAF-12 act -1, hgDAF12 agonist -1, DAX1 inh-2 0 and hcDAF-12 act -3.
Screening CN(C)CCNC(=O)C(=O)C1C(=O)Nc2ccccc21 (centres undefined) returned ssDAF-12 act 0.9*, hgDAF12 agonist -1, DAX1 inh-2 0, hcDAF-12 act 8.0*, LXRb hcDAF ctr 0 and hcDAF12 conf 5.
For CCC(CC)(CC(=O)Nc1cccc(/C=C/c2nc(C3CCC3)cs2)c1)C(=O)O the results were ssDAF-12 act -1, hgDAF12 agonist 1, DAX1 inh-2 1 and hcDAF-12 act 0.
CCCCOc1ccc(C(=O)NC2CCCCN(Cc3cccc(Cl)c3)C2=O)cc1 (centres undefined) was read as ssDAF-12 act -2, hgDAF12 agonist -3, DAX1 inh-2 -3 and hcDAF-12 act -3.
`O=C(CC(=O)c1c(F)cccc1Cl)c1ccccc1O` gave ssDAF-12 act 0, hgDAF12 agonist 7, DAX1 inh-1 2, DAX1 inh-2 0, hcDAF-12 act 9.1*, LXRb hcDAF ctr 0 and hcDAF12 conf 6.9*.
For O=C(NNc1nc2ccccc2o1)c1ccccc1 the results were ssDAF-12 act 0, hgDAF12 agonist 11*, DAX1 inh-2 2, hcDAF-12 act 8.2*, LXRb hcDAF ctr 1 and hcDAF12 conf 4.
